# According to the supplement of paper PMC10515830:
# Where a name gives a salt, the structure may show the parent alone.
# Tests used:
# Details in all cases: 10 µM; exposure time 6 h
# [1] = system: Danio rerio larvae (5 dpf); assay: difference in excitability vs DMSO (percentage points); higher = more excitable than DMSO
# Method in brief: (§1)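 In 96-well plates, 48 wild-type zebrafish larvae aged 5 dpf per compound received 100 µL egg water with library compound at 10 µM final for 6 h. Three hours into this, a 3-h programme of moving lines and 100 ms, 400Hz tones ran at 28.5 ℃ while plates were photographed every 6 s. Z-LaP Tracker scored the behaviours, and each is given as the compound mean minus the vehicle control mean in percentage points.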
# [2] = system: Danio rerio larvae (5 dpf); assay: difference in startle response vs DMSO (percentage points); higher = stronger startle than DMSO
# Method in brief: as §1
# [3] = system: Danio rerio larvae (5 dpf); assay: difference in activity during first hour vs DMSO (percentage points); higher = more activity than DMSO
# Method in brief: as §1
# [4] = system: Danio rerio larvae (5 dpf); assay: difference in habituation to acoustic stimuli vs DMSO (percentage points); higher = more habituation than DMSO
# Method in brief: as §1
# [5] = system: Danio rerio larvae (5 dpf); assay: difference in combined optomotor response to red, green and blue moving lines vs DMSO (percentage points); higher = stronger optomotor response than DMSO
# Method in brief: as §1
SMILES,difference in excitability [1],difference in startle response [2],difference in activity during first hour [3],difference in habituation to acoustic stimuli [4],difference [5]
COC(=O)c1ccc2c(c1)NC(=O)/C2=C(\Nc1ccc(N(C)C(=O)CN2CCN(C)CC2)cc1)c1ccccc1,16.7,-5.51,-11.1,1.6,3.92
CC(C)(C)c1cc(C(C)(C)C)c(NC(=O)c2c[nH]c3ccccc3c2=O)cc1O [Ivacaftor],2,-4.58,-10,-2.59,5.49
CC(COc1ccccc1)N(CCCl)Cc1ccccc1 (stereo not given) [Phenoxybenzamine (hydrochloride)],4.28,2.85,18.5,-1.54,2.87
Cc1cc(C(=O)NNCc2ccccc2)no1 [Isocarboxazid],9.42,3.52,-14,-2.77,4.57
CC(C)CN(C[C@@H](OP(=O)(O)O)[C@H](Cc1ccccc1)NC(=O)O[C@H]1CCOC1)S(=O)(=O)c1ccc(N)cc1 [Fosamprenavir (calcium salt)],0.179,4.76,22.4,-2.19,5.16
CCc1cccc2c3c([nH]c12)C(CC)(CC(=O)O)OCC3 (stereo not given) [Etodolac],-4.84,7.75,13.6,4.08,3.56
CC1(C)C[C@@H]1C(=O)N/C(=C\CCCCSC[C@H](N)C(=O)O)C(=O)O [Cilastatin],-5.97,11.7,15,-6.5,10.5
CCCCCCCCc1ccc(CCC(N)(CO)CO)cc1 [Fingolimod],5.87,-4.94,-2.73,-2,-4.81
C[C@H]1CN(C[C@H](Cc2ccccc2)C(=O)NCC(=O)O)CC[C@@]1(C)c1cccc(O)c1 [Alvimopan],3.61,0.764,-3.96,3.02,-3.48
COc1cccc(N2CCN(C3=Nc4c(F)cccc4[C@H](CC(=O)O)N3c3cc(C(F)(F)F)ccc3OC)CC2)c1 [Letermovir],9.24,-3.2,13.2,-5.75,-3.3
NC(=O)Cc1cccc(C(=O)c2ccccc2)c1N [Nepafenac],9.24,1.72,-6.03,4.01,-4.77
CN1C(=O)CC(C)(c2ccccc2)C1=O (stereo not given) [Methsuximide],-3.21,8.76,7.45,4.76,10.3
COc1ccccc1Oc1c(NS(=O)(=O)c2ccc(C(C)(C)C)cc2)nc(-c2ncccn2)nc1OCCO [Bosentan],11.1,-7.54,2.38,2.24,-0.979
CCC1=C(C)CN(C(=O)NCCc2ccc(S(=O)(=O)NC(=O)N[C@H]3CC[C@H](C)CC3)cc2)C1=O [Glimepiride],-3.07,2.59,2.62,3.43,-2.24
CCC(=O)NC[C@@H]1C[C@H]1c1cccc2c1CCO2 [Tasimelteon],25,6.9,-17.9,-3.17,11.5
CNS(=O)(=O)CCc1ccc2[nH]cc(C3CCN(C)CC3)c2c1 [Naratriptan (hydrochloride)],8.93,2.03,-1.59,7.18,-2.72
NCCC(O)(P(=O)(O)O)P(=O)(O)O [Pamidronate (sodium salt)],9.47,4.04,-2.6,-0.604,2.29
C=CC(N)CCC(=O)O (stereo not given) [Vigabatrin],-1.24,5.92,1.31,1.13,-0.249
CC=CC(=O)N(CC)c1ccccc1C [Crotamiton],0.486,3.97,-3.58,4.95,-3.13
O=C1NC(c2ccccc2)(c2ccccc2)C(=O)N1COP(=O)(O)O [Fosphenytoin (sodium salt)],1.33,6.03,-3.5,3.61,0.0516
CC(=O)OCC(=O)[C@@]12OC3(CCCC3)O[C@@H]1C[C@H]1[C@@H]3CCC4=CC(=O)C=C[C@]4(C)[C@@]3(F)[C@@H](O)C[C@@]12C [Amcinonide],8.43,5.38,-7.56,-0.863,4.08
Cc1[nH]cnc1CN1CCc2c(c3ccccc3n2C)C1=O [Alosetron (hydrochloride)],-3.91,3.08,8.78,3.46,8.63
CN1C(CCl)Nc2cc(Cl)c(S(N)(=O)=O)cc2S1(=O)=O (stereo not given) [Methyclothiazide],5.58,4.44,-0.184,2,-1.76
C[C@@H]1C[C@H]2[C@@H]3CCC4=CC(=O)C=C[C@]4(C)[C@@]3(Cl)[C@@H](O)C[C@]2(C)[C@@]1(OC(=O)c1ccco1)C(=O)CCl [Mometasone Furoate],11.9,0.167,1.33,0.89,3.46

SMILES,difference in excitability [1],difference in startle response [2],difference in activity during first hour [3],difference in habituation to acoustic stimuli [4],difference [5]
Cc1ccc(Cl)c(Nc2ccccc2C(=O)O)c1Cl [Meclofenamate (sodium salt)],11.1,12.4,-18,-13.1,-19.7
N#Cc1ccc(C(c2ccc(C#N)cc2)n2cncn2)cc1 [Letrozole],4.92,-5.86,-6.93,-3.28,0.376
CCCc1nc(C(C)(C)O)c(C(=O)OCc2oc(=O)oc2C)n1Cc1ccc(-c2ccccc2-c2nnn[nH]2)cc1 [Olmesartan Medoxomil],-0.702,-2.51,0.837,-4.7,0.0218
OC[C@H]1O[C@@H](O[C@@H]2[C@@H](CO)OC(O)(CO)[C@H]2O)[C@H](O)[C@@H](O)[C@H]1O (mixture of isomers) [Lactulose],2.43,-1.72,-2.1,-4.39,-4.94
CC(=O)CCCCn1c(=O)c2c(ncn2C)n(C)c1=O [Pentoxifylline],11.4,2.26,8.3,4.08,6.01
CNC(=O)c1cc(Oc2ccc(NC(=O)Nc3ccc(Cl)c(C(F)(F)F)c3)c(F)c2)ccn1 [Regorafenib],20.9,-2.66,-3.38,-6.09,1.15
C[C@]12CC[C@@H]3c4ccc(O)cc4C[C@@H](CCCCCCCCC[S+]([O-])CCCC(F)(F)C(F)(F)F)[C@H]3[C@@H]1CC[C@@H]2O (stereo not given in full) [Fulvestrant],1.25,0.684,-0.447,1.81,1.43
CC(C)(O)CNc1nc(Nc2ccnc(C(F)(F)F)c2)nc(-c2cccc(C(F)(F)F)n2)n1 [Enasidenib],15.7,-3.05,12.8,-6.3,2.71
C=C1CCN([C@H](C)[C@](O)(Cn2cncn2)c2ccc(F)cc2F)CC1 [Efinaconazole],14.8,-1.57,-5.8,-7.46,1.58
O=C1[C@@H]2[C@H]3CC[C@H](C3)[C@@H]2C(=O)N1C[C@@H]1CCCC[C@H]1CN1CCN(c2nsc3ccccc23)CC1 [Lurasidone],-9.91,6.61,-1.19,-11.8,-17
FCOC(C(F)(F)F)C(F)(F)F [Sevoflurane],-1.7,2.93,0.0224,4.17,-3.43
Nc1nc(=S)c2[nH]cnc2[nH]1 [6-Thioguanine],2.87,-3.35,1.36,0.958,6.09
COC(=O)N[C@H](C(=O)N1CCC[C@H]1c1ncc(-c2ccc(-c3ccc(-c4cnc([C@@H]5CCCN5C(=O)[C@@H](NC(=O)OC)C(C)C)[nH]4)cc3)cc2)[nH]1)C(C)C [Daclatasvir],18.7,2.15,-4.26,0.308,-0.609
CC(C)[C@H](N)C(=O)OCCOCn1cnc2c(=O)[nH]c(N)nc21 [L-Valacyclovir (hydrochloride)],6.67,6.55,5.61,-8.71,-5.74
C=C(c1ccc(C(=O)O)cc1)c1cc2c(cc1C)C(C)(C)CCC2(C)C [Bexarotene],7.21,1.4,-13.5,-4.93,-11
Cc1cc(Nc2ncc(Cl)c(Nc3ccccc3S(=O)(=O)C(C)C)n2)c(OC(C)C)cc1C1CCNCC1 [Ceritinib],23.6,-3.09,-7.86,-6.25,-1.6
Cc1[nH]c2ccccc2c1CCNCc1ccc(/C=C/C(=O)NO)cc1 [Panobinostat],7,-4.96,-8.62,3.43,1.65
COc1cc2c(cc1OC)CC(=O)N(CCCN(C)C[C@H]1Cc3cc(OC)c(OC)cc31)CC2 [Ivabradine (hydrochloride)],8.58,0.00664,14.5,-0.807,9.1
CCOc1cc(CC(=O)N[C@@H](CC(C)C)c2ccccc2N2CCCCC2)ccc1C(=O)O [Repaglinide],2.26,7.77,14.4,0.755,1.85
CC[C@]1(O)C[C@H]2CN(CCc3c([nH]c4ccccc34)[C@@](C(=O)OC)(c3cc4c(cc3OC)N(C=O)[C@H]3[C@@](O)(C(=O)OC)[C@H](OC(C)=O)[C@]5(CC)C=CCN6CC[C@]43[C@@H]65)C2)C1 [Vincristine (sulfate)],3.18,3.21,-4.31,-2.03,1.46
COc1ccc(Cl)cc1C(=O)NCCc1ccc(S(=O)(=O)NC(=O)NC2CCCCC2)cc1 [Glyburide (potassium salt)],9.95,5.16,10.9,-3.8,7.83
COc1ccc(CC(C)(C)NC[C@H](O)c2cc(O)cc3c2OCC(=O)N3)cc1 [Olodaterol],10.9,-5.93,11.8,-9.87,3.03
C[C@@H](O)[C@H]1C(=O)N2C(C(=O)O)=C(S[C@@H]3CN[C@H](C(=O)N(C)C)C3)[C@H](C)[C@H]12 [Meropenem (hydrate)],3.3,-1.18,0.0616,-0.499,3.61
O=C1[C@H](CC[C@H](O)c2ccc(F)cc2)[C@@H](c2ccc(O)cc2)N1c1ccc(F)cc1 [Ezetimibe],3.43,3.17,-1.12,-7.52,7.17
